The target in experiment [1] is High affinity nerve growth factor receptor (Homo sapiens) (UniProt P04629). To be noted: at 1 µM.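 Note: each value is the mean percent inhibition of TRKA.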
The target of experiment [2] is BDNF/NT-3 growth factors receptor (Homo sapiens) (UniProt Q16620). Conditions: at 0.1 µM.
Experiment [3] has the same target. To be noted: at 1 µM.
Experiment [4] deals with NT-3 growth factor receptor (Homo sapiens) (UniProt Q16288). To be noted: at 0.1 µM.
Experiment [5] shares this target. To be noted: at 1 µM.
The target of experiment [6] is T1, Tyrosine-protein kinase TXK (Homo sapiens) (UniProt P42681).
T1 sequence (whole entry): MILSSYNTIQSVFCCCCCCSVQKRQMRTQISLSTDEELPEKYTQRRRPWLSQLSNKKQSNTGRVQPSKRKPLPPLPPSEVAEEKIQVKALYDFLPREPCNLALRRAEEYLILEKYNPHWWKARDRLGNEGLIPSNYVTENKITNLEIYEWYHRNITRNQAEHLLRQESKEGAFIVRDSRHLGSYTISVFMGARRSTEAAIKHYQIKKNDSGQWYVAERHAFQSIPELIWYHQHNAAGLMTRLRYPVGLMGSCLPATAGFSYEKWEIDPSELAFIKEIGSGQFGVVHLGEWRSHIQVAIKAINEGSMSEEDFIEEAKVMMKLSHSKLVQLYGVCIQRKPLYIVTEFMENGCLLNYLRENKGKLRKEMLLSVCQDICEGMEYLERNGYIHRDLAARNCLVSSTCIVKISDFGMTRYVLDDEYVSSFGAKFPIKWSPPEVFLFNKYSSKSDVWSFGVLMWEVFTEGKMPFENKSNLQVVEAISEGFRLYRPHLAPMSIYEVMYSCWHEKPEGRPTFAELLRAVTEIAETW
Conditions: at 0.1 µM.

Experiment [7] has as its target T1, Tyrosine-protein kinase TXK (Homo sapiens). Conditions: at 1 µM.
In experiment [8] the target is Non-receptor tyrosine-protein kinase TYK2 (Homo sapiens) (UniProt P29597). To be noted: at 0.1 µM.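 Note: each value is a mean of the inhibition readings.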
Sequence of Non-receptor tyrosine-protein kinase TYK2 (Homo sapiens) (P29597 whole entry): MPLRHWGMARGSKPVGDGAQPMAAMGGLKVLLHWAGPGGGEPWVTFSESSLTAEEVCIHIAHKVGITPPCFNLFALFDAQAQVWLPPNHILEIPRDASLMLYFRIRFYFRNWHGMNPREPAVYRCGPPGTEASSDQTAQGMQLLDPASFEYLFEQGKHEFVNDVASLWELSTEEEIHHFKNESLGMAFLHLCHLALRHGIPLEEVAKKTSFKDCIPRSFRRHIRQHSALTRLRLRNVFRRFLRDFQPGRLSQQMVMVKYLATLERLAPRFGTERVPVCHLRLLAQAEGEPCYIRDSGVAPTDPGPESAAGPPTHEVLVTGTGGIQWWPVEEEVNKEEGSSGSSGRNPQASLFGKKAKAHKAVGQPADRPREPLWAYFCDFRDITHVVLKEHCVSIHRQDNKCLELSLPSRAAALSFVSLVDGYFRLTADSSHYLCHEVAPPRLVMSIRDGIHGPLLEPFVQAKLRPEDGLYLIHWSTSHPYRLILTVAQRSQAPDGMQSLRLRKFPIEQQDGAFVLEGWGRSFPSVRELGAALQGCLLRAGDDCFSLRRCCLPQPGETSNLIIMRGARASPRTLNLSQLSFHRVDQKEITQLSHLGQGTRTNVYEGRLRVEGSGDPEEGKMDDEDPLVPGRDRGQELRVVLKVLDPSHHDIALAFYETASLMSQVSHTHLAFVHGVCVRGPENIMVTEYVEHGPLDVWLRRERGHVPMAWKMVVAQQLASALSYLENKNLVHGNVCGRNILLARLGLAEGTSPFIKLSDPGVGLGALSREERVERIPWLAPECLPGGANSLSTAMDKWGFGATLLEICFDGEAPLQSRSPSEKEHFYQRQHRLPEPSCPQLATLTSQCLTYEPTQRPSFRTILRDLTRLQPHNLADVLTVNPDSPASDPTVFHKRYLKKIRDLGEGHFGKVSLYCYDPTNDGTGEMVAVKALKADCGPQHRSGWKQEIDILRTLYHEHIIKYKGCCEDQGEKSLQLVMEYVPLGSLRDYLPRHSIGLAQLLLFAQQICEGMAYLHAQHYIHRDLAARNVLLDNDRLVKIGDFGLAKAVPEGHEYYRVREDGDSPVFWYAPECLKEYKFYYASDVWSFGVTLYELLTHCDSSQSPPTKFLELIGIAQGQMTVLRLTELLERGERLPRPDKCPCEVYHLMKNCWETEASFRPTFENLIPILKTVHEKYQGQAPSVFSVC
In experiment [9] the target is T2, Dual specificity protein kinase TTK (Homo sapiens) (UniProt P33981).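 Note: reported figures are mean TTK inhibition at 1 µM.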
T2 sequence (whole entry): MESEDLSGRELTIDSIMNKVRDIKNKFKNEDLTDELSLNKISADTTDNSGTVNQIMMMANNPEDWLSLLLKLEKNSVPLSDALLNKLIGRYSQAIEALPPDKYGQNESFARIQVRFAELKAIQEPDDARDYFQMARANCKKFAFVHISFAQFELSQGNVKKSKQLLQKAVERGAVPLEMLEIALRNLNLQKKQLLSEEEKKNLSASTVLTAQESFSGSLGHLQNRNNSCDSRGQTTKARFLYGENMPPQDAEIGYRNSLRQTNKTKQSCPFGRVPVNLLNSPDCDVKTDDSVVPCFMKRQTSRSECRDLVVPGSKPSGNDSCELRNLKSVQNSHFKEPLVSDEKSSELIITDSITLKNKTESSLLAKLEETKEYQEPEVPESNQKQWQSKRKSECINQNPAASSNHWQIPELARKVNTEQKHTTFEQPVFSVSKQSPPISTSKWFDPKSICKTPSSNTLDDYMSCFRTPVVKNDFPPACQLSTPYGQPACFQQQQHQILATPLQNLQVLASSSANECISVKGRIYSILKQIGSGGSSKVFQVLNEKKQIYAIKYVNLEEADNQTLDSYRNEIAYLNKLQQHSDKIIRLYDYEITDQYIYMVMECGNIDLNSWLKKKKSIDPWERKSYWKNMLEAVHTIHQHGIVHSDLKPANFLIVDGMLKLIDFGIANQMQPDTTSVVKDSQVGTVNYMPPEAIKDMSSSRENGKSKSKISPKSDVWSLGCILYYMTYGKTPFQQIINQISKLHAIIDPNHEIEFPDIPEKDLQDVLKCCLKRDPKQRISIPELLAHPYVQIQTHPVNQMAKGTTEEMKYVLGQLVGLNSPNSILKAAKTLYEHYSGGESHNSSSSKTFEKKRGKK
Conditions: at 1 µM.

Experiment [10] concerns the target T3, Aurora kinase A (Homo sapiens) (UniProt O14965).
T3 sequence (whole entry): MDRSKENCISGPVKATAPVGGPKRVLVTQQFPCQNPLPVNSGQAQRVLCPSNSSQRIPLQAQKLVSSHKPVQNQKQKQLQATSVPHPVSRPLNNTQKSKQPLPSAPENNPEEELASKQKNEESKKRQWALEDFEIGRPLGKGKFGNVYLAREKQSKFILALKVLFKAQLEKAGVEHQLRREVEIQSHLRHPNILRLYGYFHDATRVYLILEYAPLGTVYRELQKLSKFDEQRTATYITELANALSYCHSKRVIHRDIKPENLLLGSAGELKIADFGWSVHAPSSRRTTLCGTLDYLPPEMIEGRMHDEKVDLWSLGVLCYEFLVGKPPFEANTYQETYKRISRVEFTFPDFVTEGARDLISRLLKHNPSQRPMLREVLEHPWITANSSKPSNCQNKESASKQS
To be noted: at 0.1 µM.

For experiment [11], the target named is T3, Aurora kinase A (Homo sapiens). To be noted: at 1 µM.
The target of experiment [12] is Aurora kinase B (Homo sapiens) (UniProt Q96GD4). To be noted: at 0.1 µM.
Sequence of Aurora kinase B (Homo sapiens) (Q96GD4 whole entry): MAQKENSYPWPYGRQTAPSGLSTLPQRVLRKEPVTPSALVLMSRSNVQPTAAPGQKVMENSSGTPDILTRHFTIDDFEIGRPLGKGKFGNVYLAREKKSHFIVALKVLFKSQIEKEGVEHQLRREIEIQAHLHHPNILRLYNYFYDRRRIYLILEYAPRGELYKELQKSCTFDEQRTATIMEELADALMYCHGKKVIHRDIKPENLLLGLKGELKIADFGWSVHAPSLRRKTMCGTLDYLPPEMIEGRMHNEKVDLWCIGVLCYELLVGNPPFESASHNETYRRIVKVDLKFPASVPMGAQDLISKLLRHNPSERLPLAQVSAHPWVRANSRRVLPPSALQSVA
Experiment [13] shares this target. To be noted: at 1 µM.
Experiment [14] concerns the target T4, Aurora kinase C (Homo sapiens) (UniProt Q9UQB9).
T4 sequence (whole entry): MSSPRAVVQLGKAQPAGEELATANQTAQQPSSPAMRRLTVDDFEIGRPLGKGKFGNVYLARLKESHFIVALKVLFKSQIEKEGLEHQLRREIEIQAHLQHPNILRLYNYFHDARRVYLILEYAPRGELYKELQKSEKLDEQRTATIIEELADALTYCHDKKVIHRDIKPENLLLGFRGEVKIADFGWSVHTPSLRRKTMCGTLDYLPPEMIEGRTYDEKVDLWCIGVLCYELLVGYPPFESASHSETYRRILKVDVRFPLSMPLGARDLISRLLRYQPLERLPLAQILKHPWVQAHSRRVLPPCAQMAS
To be noted: at 0.1 µM.

Experiment [15] has as its target T4, Aurora kinase C (Homo sapiens). To be noted: at 1 µM.
Experiment [16] concerns the target Serine/threonine-protein kinase 10 (Homo sapiens) (UniProt O94804). To be noted: at 0.1 µM.
The target is the same in experiment [17]. To be noted: at 1 µM.
For experiment [18], the target named is T5, Mitogen-activated protein kinase kinase kinase kinase 2 (Homo sapiens) (UniProt Q12851).
T5 sequence (whole entry): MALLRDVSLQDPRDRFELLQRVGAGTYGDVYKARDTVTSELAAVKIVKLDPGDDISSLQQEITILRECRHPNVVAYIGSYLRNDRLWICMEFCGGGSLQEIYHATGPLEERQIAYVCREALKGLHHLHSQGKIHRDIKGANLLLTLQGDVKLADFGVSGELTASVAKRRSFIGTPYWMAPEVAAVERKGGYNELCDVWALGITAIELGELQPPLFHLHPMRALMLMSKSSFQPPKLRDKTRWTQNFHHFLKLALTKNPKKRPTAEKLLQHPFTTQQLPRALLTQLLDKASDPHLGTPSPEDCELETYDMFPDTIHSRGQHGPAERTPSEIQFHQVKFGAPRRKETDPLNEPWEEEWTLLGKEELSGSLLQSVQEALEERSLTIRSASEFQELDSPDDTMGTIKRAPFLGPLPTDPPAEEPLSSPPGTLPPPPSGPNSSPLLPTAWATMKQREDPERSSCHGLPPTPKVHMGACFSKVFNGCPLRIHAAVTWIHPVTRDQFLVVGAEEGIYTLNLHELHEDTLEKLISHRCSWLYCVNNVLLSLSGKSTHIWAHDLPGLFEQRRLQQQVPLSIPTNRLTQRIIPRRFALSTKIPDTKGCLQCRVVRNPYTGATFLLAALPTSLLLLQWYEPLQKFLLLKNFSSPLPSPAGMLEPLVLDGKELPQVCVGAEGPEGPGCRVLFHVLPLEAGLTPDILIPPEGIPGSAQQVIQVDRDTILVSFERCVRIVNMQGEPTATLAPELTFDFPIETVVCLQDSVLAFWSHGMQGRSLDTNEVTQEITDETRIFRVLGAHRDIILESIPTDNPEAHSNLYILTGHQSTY
Conditions: at 0.1 µM.

Experiment [19] deals with T5, Mitogen-activated protein kinase kinase kinase kinase 2 (Homo sapiens). To be noted: at 1 µM.
For experiment [20], the target named is Mitogen-activated protein kinase kinase kinase kinase 4 (Homo sapiens) (UniProt O95819). Conditions: at 0.1 µM.

These results are taken from ChEMBL document CHEMBL1961873, “Compounds: GSK PKIS; Assays: Nanosyn kinase panel” (2012).

Sequence of High affinity nerve growth factor receptor (Homo sapiens) (P04629 33-796 limits assumed): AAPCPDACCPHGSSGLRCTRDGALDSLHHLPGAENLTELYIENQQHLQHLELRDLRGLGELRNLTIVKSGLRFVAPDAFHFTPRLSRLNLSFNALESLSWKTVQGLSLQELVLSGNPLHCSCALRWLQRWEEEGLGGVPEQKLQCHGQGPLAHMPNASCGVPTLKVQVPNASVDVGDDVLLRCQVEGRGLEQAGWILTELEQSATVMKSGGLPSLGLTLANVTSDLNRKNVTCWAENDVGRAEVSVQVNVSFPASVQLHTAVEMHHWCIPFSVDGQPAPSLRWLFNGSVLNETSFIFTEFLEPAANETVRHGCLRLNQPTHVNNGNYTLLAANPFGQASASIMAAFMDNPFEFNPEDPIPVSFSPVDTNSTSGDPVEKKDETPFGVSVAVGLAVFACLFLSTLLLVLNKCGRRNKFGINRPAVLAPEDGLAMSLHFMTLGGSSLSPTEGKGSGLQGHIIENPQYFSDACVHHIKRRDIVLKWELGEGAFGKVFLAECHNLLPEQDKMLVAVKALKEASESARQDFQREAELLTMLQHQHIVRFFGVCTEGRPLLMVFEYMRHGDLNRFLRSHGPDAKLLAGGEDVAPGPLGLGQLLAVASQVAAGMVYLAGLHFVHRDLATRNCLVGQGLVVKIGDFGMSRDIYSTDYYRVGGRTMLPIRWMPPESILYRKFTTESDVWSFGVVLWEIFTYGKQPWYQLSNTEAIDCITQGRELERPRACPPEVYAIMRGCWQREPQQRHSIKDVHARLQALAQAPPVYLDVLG
Sequence of BDNF/NT-3 growth factors receptor (Homo sapiens) (Q16620 32-822 limits assumed): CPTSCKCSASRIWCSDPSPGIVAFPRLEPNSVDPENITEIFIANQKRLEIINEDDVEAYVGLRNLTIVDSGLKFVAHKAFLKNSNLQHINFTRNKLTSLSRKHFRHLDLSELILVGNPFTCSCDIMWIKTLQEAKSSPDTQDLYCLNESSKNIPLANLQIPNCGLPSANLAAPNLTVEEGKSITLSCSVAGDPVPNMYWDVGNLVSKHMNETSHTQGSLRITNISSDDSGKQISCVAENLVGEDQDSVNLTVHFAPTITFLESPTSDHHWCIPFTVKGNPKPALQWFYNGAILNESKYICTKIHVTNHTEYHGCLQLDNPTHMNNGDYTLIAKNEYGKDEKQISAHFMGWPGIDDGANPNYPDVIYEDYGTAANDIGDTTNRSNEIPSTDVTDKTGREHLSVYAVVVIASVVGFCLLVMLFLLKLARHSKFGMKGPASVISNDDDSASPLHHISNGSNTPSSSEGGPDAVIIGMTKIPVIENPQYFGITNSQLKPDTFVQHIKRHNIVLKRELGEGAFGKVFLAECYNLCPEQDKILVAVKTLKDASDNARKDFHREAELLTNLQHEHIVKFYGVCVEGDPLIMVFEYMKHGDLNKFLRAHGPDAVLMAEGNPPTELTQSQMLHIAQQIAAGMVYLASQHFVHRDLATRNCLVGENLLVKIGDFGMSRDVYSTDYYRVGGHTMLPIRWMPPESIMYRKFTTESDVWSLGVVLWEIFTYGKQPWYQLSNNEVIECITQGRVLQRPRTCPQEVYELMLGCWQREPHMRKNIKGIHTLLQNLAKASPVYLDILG
Sequence of Serine/threonine-protein kinase 10 (Homo sapiens) (O94804 whole entry, looked up): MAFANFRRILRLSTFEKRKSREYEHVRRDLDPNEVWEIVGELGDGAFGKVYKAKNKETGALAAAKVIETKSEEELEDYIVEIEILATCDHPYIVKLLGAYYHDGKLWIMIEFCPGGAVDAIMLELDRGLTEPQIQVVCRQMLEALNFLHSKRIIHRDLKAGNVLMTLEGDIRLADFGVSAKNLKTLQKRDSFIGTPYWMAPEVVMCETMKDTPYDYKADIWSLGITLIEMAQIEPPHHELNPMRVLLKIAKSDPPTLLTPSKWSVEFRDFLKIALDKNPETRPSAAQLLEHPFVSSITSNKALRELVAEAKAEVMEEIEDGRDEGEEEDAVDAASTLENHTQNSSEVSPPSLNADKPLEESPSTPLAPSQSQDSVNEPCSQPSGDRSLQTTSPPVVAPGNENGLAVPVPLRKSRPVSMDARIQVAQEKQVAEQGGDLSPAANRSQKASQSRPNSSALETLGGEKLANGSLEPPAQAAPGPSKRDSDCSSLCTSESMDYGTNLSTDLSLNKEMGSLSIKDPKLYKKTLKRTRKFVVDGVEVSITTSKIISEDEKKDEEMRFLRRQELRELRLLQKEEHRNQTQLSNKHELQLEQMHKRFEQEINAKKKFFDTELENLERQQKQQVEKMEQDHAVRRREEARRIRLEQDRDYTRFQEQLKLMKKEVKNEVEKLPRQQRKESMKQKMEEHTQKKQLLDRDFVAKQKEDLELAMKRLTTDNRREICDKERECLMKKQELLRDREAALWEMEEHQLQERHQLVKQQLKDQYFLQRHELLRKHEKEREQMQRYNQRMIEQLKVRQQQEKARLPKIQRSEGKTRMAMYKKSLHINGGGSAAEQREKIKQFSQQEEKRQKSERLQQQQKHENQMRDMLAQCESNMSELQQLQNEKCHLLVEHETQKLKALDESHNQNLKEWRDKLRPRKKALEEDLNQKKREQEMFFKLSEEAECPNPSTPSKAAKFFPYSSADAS
Sequence of NT-3 growth factor receptor (Homo sapiens) (Q16288 32-839 limits assumed): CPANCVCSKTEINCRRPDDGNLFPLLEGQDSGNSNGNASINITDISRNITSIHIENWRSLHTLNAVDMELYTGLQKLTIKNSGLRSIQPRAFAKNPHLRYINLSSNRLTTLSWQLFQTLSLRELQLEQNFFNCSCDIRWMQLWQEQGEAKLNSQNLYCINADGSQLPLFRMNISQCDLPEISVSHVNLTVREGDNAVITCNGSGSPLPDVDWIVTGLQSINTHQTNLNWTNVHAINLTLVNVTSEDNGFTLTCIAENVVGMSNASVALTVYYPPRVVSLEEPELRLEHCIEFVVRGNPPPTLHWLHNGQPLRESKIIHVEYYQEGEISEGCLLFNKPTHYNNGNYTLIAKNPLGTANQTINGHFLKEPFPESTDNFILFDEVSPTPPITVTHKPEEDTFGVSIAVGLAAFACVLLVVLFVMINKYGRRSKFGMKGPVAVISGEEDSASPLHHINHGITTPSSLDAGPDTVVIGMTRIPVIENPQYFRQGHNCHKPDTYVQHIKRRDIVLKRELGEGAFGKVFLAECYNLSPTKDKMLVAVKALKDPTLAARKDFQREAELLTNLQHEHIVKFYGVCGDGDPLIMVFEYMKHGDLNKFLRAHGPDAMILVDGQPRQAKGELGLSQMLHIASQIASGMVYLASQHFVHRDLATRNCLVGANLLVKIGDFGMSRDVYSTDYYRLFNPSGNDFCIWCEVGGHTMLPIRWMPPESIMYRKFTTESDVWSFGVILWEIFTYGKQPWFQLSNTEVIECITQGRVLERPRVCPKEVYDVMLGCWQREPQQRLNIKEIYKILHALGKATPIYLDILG

As to `CS(=O)(=O)CCNCc1ccc(-c2ccc3ncnc(Nc4ccc(OCc5cccc(F)c5)c(C(F)(F)F)c4)c3c2)o1`, the inhibition in experiment [1] was -0.52%; in [2], 2.14%; in experiment [3] it was 2.72%; in experiment [4], 2.59%; in [5], 3.16%; in experiment [6], 3.11%. The inhibition was 3.02% in experiment [7]; -4.14% in experiment [8]; 7.39% in experiment [9]; 4.12% in experiment [10]; 2.73% in [11]; 2.77% in [12]. The inhibition was -1.87% in [13]; 0.77% in [14]; -1.89% in experiment [15]; 3.11% in experiment [16]; 7.45% in experiment [17]; 1.28% in [18]. Further, the inhibition in experiment [19] came out at 2.47%; in experiment [20] it was 3.22%.
On to `NCc1ccc(-c2nc(-c3ccc(Cl)c(O)c3)c(-c3ccncc3)[nH]2)cc1`, for which the inhibition is -1.42% in experiment [1]; -0.05% in experiment [2]; 0.73% in [3]; -0.91% in experiment [4]; 1.61% in experiment [5]; 18.9% in experiment [6]. Also, the inhibition worked out at 61.1% in experiment [7]; 1.75% in [8]; 7.44% in experiment [9]; 1.53% in experiment [10]; 9.73% in [11]; 1.17% in [12]. The inhibition was determined as 6.56% in experiment [13]; 1.89% in [14]; 5.03% in experiment [15]; 1.42% in experiment [16]; 23.7% in experiment [17]; 3.14% in experiment [18]. Further, the inhibition in experiment [19] worked out at 4.41%; in experiment [20], 4.02%.
As for `CCn1c(-c2nonc2N)nc2c(C#CC(C)(C)O)nc(OC[C@@H](N)c3ccccc3)cc21`, the inhibition in experiment [1] is 1.12%; in experiment [2] it was -1.96%; in experiment [3] it was 0.07%; in experiment [4], -1.23%; in experiment [5] it was 3.35%; in experiment [6] it was 6.5%. In addition, the inhibition in experiment [7] came out at 5.38%; in experiment [8] it was 2.72%; in experiment [9] it was 1.66%; in [10], 1.81%; in experiment [11] it was 11.7%; in experiment [12], 2.1%. Also, the inhibition in experiment [13] is 7.36%; in [14], 4.3%; in experiment [15], -0.02%; in [16], -0.81%; in experiment [17], 7.62%; in experiment [18], 0.61%. The inhibition in [19] stood at 8.96%; in experiment [20] it was 1.21%.
